The list is not random: actives were taken first. Their share in the collection is about 8.7%.
Pf growth 96h: inhibits malaria parasite growth, 96 h; P. falciparum luciferase reporter growth, 96 h; Potency, µM (doses to about 28.7 µM), hits mostly inhibitors; 6.9% of 320,000 active; AID 504834
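Plates of compound plus infected erythrocytes (2% hematocrit, 0.05% parasitemia final) incubate 96 hours, 37 C, 5% CO2. Detection reagent added; reduced luminescence from the parasites' luciferase reporter flags inhibition.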
Pf growth 48h: P. falciparum growth inhibition at 48 hours (one generation); P. falciparum luciferase growth in erythrocytes, 48 h; Potency, µM (top dose mostly 28.7 µM), usual class: inhibitors; 5.9% of 310,000 active; AID 504832
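Parasite viability was followed by luminescence of a genomically integrated firefly luciferase. Cultures held 0.1% parasitemia at 2% hematocrit (final), incubated under 5% CO2 at 37 C.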
VACV Venus inh: vaccinia inhibition (Venus reporter) | Vaccinia virus Venus reporter expression, fluorescence | Potency, µM (titrated, usually from 36.5 µM), actives largely listed as inhibitors | 0.46% of 330,000 active; calls by dose curve; tested in A549 cells; note: nearly all actives have a fitted effect of over 30% in size
AMA1 RON2 block: AMA1-RON2 (P. falciparum) interaction inhibition; AlphaScreen AMA1-biotinylated RON2 peptide binding; Potency, µM (series often up to 58.2 µM), hits mostly inhibitors; 0.2% of 360,000 active; AID 720542; note: nearly all actives have a fitted effect of over 45% in size
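AMA1 (3D7) with his tag at 25 nM final met compounds first, then biotinylated RON2 peptide at 25 nM; detection used donor plus acceptor beads, 10 µg/mL apiece, read by AlphaScreen after 30 min at room temperature.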
Vaccinia mCherry: inhibitors of vaccinia virus infection (mCherry reporter signal); AID 720579; Potency, µM (highest dose often 36.5 µM), most hits filed as inhibitors; 0.63% of 310,000 active; Vaccinia virus mCherry reporter infection, fluorescence; calls by dose curve; tested in A549 cells; note: nearly all actives have a fitted effect of over 35% in size
Numbers stand for hits; i = inactive; ? = inconclusive; nt = not tested or not shown; ! = not confirmed by another sample. Unless noted, calls come from the whole dose curve; as a rule, active = well fitted curve in the direction sought with a large enough effect; inconclusive = small, poorly fitted or top-dose-only effect, or another doubt; inactive = no such curve, though single readings can be large; an effect the other way counts as inactive or inconclusive.

SMILES	Pf growth 96h	Pf growth 48h	VACV Venus inh	AMA1 RON2 block	Vaccinia mCherry
CC1(C)C2CCC1(C)C(Nc1ccccc1)C2 (stereo unspecified)	?	i	i	i	i
CN(C)S(=O)(=O)c1ccc(C(=O)Nc2c(C(=O)Nc3ccc(F)cc3)oc3ccccc23)cc1	nt	nt	i	nt	i
O=C(COc1ccc(Cl)cc1Br)Nc1ccccc1N1CCCC1	?	?	i	?	i
CN(C)c1cc2c(cc1NC(=O)c1ccc(F)cc1)n(C)c(=O)n2C	nt	nt	i	nt	i
COc1ccc(N(Cc2cccs2)C(=O)c2ccccc2C)cc1	nt	nt	i	nt	i
O=C(CN1CCN(Cc2ccccc2Cl)C1=O)NCc1ccco1	3.3µM	i	i	i	i
Cc1ccc(/C=N/NC(=S)NCCc2ccccc2)s1	?	12µM	nt	i	nt
Cc1nn(C(=O)COc2ccccc2Br)c(C)c1Sc1ccccc1	nt	nt	i	nt	i
Cc1nnc2sc(-c3ccc(NC(=O)CSc4ccc(Cl)cc4)cc3)nn12	?	5.22µM	i	i	i
Cc1ccccc1-c1cc2nc(NCc3ccccc3)n(C)c(=O)c2s1	nt	nt	i	i	i
Cc1ccc(OCC(=O)NCC2(N(C)C)CCCCC2)cc1C	nt	nt	i	nt	i
Cc1ccc(C)c(NS(=O)(=O)c2cc3c4c(c2)CC(=O)N4CCC3)c1	i	10.4µM	nt	i	nt
CCN1/C(=C/c2cccc[n+]2C)Sc2ccc(OC)cc21	i	1µM	?	i	i
Cc1c(C(=O)N(C)C)sc2c1c(=O)n(-c1ccc(Cl)c(Cl)c1)c(=O)n2CC(=O)Nc1cccc(C(F)(F)F)c1	nt	nt	i	nt	i
CCc1ccc(NC(=O)C(=O)NCCc2sc3nc(-c4ccc(OC)cc4)nn3c2C)cc1	nt	nt	i	nt	i
O=C(CSc1ncc(-c2ccccc2)nn1)NCc1ccco1	i	i	i	i	i
Cn1nc(C(F)(F)F)c(/C=N/OC(=O)c2ccccc2)c1SCc1ccc(Cl)cc1	?	i	nt	i	nt
Cc1c(C#N)c(NC(=O)c2cccc(Cl)c2)n(Cc2ccccc2)c1C	13µM	12µM	i	i	i
O=c1c(-c2ccc(Cl)cc2)c[nH]n1-c1ccccc1	13.1µM	8.28µM	nt	i	nt
CCCN1CNc2c(c(=O)[nH]c(=O)n2CCc2ccc(OC)c(OC)c2)C1	nt	nt	i	nt	i
Cc1cccc(CN2CCC(C(N)=O)CC2)c1	?	nt	i	i	i
O=C(Nc1nc2ccccc2s1)Nc1ccc([N+](=O)[O-])cc1Cl	1µM	?	nt	nt	nt
CC(Oc1ccc2c(-c3ccccc3)cc(=O)oc2c1)C(=O)NCC1CCC(C(=O)O)CC1 (stereo unspecified)	3.3µM	5.2µM!	i	i	i
CC(C(=O)O)n1nnc2ccccc21 (stereo unspecified)	i	i	i	i	i
CCc1ccc(CNC(=O)c2ccc3c(c2)nc2n3CCOC2)cc1	nt	nt	i	nt	i
SMILES	Pf growth 96h	Pf growth 48h	VACV Venus inh	AMA1 RON2 block	Vaccinia mCherry
O=C(c1cccc(Cl)c1Cl)N(Cc1ccco1)Cc1cccs1	nt	nt	i	nt	i
CC(=O)Oc1ccc(C2=NN(c3ccccc3)C(c3ccccc3)C2)cc1 (stereo unspecified)	i	12µM	nt	i	nt
Cc1cc(C2=CC(C)(c3cc(C)oc3C)Nc3nc(C(F)(F)F)nn32)c(C)o1 (stereo unspecified)	i	9.28µM	nt	nt	nt
CC(=O)Nc1sc(-c2ccc(Cl)cc2)nc1-c1ccccc1	i	i	i	i	i
COc1cc(C(=O)NCc2nnc(SCC(=O)Nc3cccc(C)c3)o2)cc(OC)c1OC	7.4µM	nt	i	i	i
O=C(NC1CCCCC1)C1CCCN1S(=O)(=O)c1ccc(F)cc1 (stereo unspecified)	i	i	i	i	i
Nc1ccc(/C=C/c2ccnc3ccccc23)cc1[N+](=O)[O-]	nt	nt	i	nt	i
Cc1cc(C)n(CCC(=O)N/N=C/c2ccccc2O)n1	i	?	?	i	?
N/C(=N\OC(=O)C(c1ccccc1)c1ccccc1)c1ccncc1	?	2.9µM	i	i	?
CCOCCCn1c(=NC(=O)c2cccs2)c(C#N)cc2c(=O)n3ccccc3nc21	10.4µM	4.65µM	i	i	i
C/C(=N\NC(=O)C(C)Oc1ccc([N+](=O)[O-])cc1)c1ccccn1 (stereo unspecified)	2.1µM	?	nt	i	nt
O=C(Nc1cccc2ccccc12)c1ccc(Cn2cc(Cl)cn2)cc1	13µM	?	i	i	nt
O=C(COC(=O)c1ccccc1C(=O)N1CCN(c2ccccc2)CC1)Nc1ccccc1	i	4.15µM	i	i	i
Cc1ccc(-n2c(SCC(=O)c3c(N)n(C4CC4)c(=O)[nH]c3=O)nnc2N2CCOCC2)cc1	?	10.4µM	i	i	i
O=C(CSc1nc2ccccc2c(=O)n1Cc1ccco1)N1CCCCCC1	i	5.22µM	nt	i	nt
